Screening results from PubChem.
Rows were chosen to be rich in hits. Some 16% of all compounds tested hit in one or more screens of this group.
DT40 TDP1 CPT: qHTS for Inhibitors of human tyrosyl-DNA phosphodiesterase 1 (TDP1): qHTS in cells in presence of CPT. 420,000 compounds, 12% hits. Potency, µM (series often up to 46.2 µM), most hits filed as inhibitors. AID 686979, 2013. chicken DT40 Tdp1-/-;hTDP1 cells + 20 nM CPT, ATP luminescence, 48 h; further: nearly all actives have a fitted effect of over 55% in size
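Chicken DT40 Tdp1-/- cells stably complemented with human TDP1 were seeded at 400 cells/well in medium containing 20 nM camptothecin, exposed to pin-transferred compounds, and grown at 37 °C for at least 48 hr. Viability was read as ATP luminescence.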
TDP1 cell noCPT: qHTS for Inhibitors of human tyrosyl-DNA phosphodiesterase 1 (TDP1): qHTS in cells in absence of CPT. DT40 Tdp1-/- hTDP1 cells, no CPT, ATP luminescence, 48 h. Potency, µM (highest dose often 46.2 µM), actives largely listed as inhibitors. 420,000 compounds, 15% hits. AID 686978, 2013; further: nearly all actives have a fitted effect of over 55% in size
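A cellular qHTS used chicken DT40 cells lacking endogenous Tdp1 but carrying stably transfected human TDP1. Compounds were applied without camptothecin, and cell growth kinetics were judged by ATP-dependent luminescence after ≥48 hr.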
TDP1 inh: qHTS Assay for Inhibitors of Tyrosyl-DNA Phosphodiesterase (TDP1). Tyrosyl-DNA phosphodiesterase 1 (Homo sapiens), Q9NUW8. recombinant TDP1, AlphaScreen DNA substrate cleavage. Potency, µM (highest dose often 130 µM), actives largely listed as inhibitors. 350,000 compounds, 0.28% hits; further: nearly all actives have a fitted effect of over 40% in size
Target sequence (Q9NUW8 whole entry, looked up): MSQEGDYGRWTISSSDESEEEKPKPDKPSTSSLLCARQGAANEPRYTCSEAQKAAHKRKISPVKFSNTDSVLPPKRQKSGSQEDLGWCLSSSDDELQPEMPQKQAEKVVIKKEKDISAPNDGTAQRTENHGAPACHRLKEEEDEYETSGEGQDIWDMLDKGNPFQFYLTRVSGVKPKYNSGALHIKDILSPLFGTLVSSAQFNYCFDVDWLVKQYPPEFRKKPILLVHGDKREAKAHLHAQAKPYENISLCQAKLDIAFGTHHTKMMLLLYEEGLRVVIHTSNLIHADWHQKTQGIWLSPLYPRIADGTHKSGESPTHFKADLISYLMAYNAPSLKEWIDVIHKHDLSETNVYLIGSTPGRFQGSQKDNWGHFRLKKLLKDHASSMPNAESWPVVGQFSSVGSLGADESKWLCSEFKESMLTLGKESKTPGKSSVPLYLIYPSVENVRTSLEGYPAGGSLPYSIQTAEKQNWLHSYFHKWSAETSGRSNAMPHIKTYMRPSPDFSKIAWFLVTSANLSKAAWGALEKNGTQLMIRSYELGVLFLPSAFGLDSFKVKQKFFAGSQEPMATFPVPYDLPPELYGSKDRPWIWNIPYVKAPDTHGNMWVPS
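Compounds were preincubated with Tdp1 (1 nM final) for 15 min at room temperature before substrate (15 nM final) started a 5 min reaction; beads (10 ug/ml final) were then added for 10 min before AlphaScreen detection.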
miR-21 act: qHTS Assay for Modulators of miRNAs and/orActivators of miR-21; Potency, µM (titrated, usually from 38.3 µM), usual class: activators; HeLa miR-21 FLuc reporter, luciferase, 48 h; 340,000 tested, under 10 active;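 further: miR-21 action dims this reporter so a rising signal means less miR-21 action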
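HeLa cells endogenously expressing miR-21, stably carrying CMV-driven firefly luciferase with a downstream miR-21 binding site, 2000 cells/well. Titrations up to approximately 40 uM, 48 hours; luciferase luminescence read.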
uPA surface inh: qHTS for Inhibitors of Cell Surface uPA Generation; cell surface uPA generation assay, qHTS; Potency, µM (top dose mostly 38.3 µM), usual class: inhibitors; 330,000 compounds, 0.31% hits; AID 540303, 2011; active means well fitted inhibition curve with a large enough effect; inconclusive means small, poorly fitted or top-dose-only effect; inactive means no such curve, though single readings can be large or run the other way; tested in mouse RAW 264.7 cells; further: nearly all actives have a fitted effect of over 55% in size
Hits are given with their value; 0 = inactive; ? = inconclusive; - = no result shown; ! = not active in a repeat; [ ] = another dose, or the depositor's remark. Unless noted, the call rests on the fitted dose curve; in most records, active means well fitted curve in the direction sought with a large enough effect; inconclusive means small, poorly fitted or top-dose-only effect, or another doubt; inactive means no such curve, though single readings can be large; an effect the other way counts as inactive or inconclusive.

SMILES | DT40 TDP1 CPT | TDP1 cell noCPT | TDP1 inh | miR-21 act | uPA surface inh
COc1ccc(NC(=O)c2sc3nc(-c4ccc(OC)cc4)cc(C(F)(F)F)c3c2N)cc1 | 2.91µM | 1.84µM | 0 | 0 | -
O=C1CCCC2=C1C1(CCC1)N=C(Nc1nc3ccccc3o1)N2 | - | - | 0 | - | -
CON=C1C[C@]2(C[C@@H]3C[C@@H](C/C=C(\C)C[C@@H](C)/C=C/C=C4\CO[C@@H]5[C@H](O)C(C)=C[C@@H](C(=O)O3)[C@]45O)O2)O[C@H](/C(C)=C/C(C)C)[C@H]1C | 4.2µM! | 21µM! | - | - | -
COc1ccc(N(C)C(=O)CCS(=O)(=O)c2cccc3nonc23)c(OC)c1 | 0 | 0 | 0 | 0 | 0
Cn1nc(C(=O)OCc2ccc(F)cc2)c2ccccc2c1=O | 0 | ? | 0 | 0 | -
CC(=O)c1cccc(-c2cnc3c(NC=O)cc(-c4ccc(F)cc4)cn23)c1 | 16.4µM | ? | - | - | -
C(CCc1nn[nH]n1)CCC1CCCCC1 | 0 | 0 | - | - | 0
COc1ccc(N=Cc2nc(-c3ccco3)oc2O)cc1 | ? | 29µM | 0 | 0 | 0
Cc1cc(C)c(Cn2c3ccccc3c3cnn(CC(=O)NCc4ccccn4)c(=O)c32)c(C)c1 | 21µM | 23µM | 0 | 0 | 0
C=CCNC(=O)c1onc(CSc2nc3ccccc3[nH]2)c1C(=O)NCC=C | 0 | 0 | - | 0 | 0
CC(C)(C)OC(=O)N1CCN(C(=O)c2nc[nH]c2C(=O)N2CCN(c3ccccc3)CC2)CC1 | 0 | 0 | 0 | - | 0
O=C(N/N=C/c1ccc([N+](=O)[O-])cc1)c1cc(C2CC2)nc2ccccc12 | 9.2µM | 7.3µM | - | 0 | ?
Cc1ccc(N2CCN(C(=O)Nc3cn(CC(C)C)c(=O)c4ccccc34)CC2)c(C)c1 | 10µM | 10µM | 0 | ? | -
Cc1ccc(NC(=O)/C=C\C(=O)N(c2ccc(C(C)C)cc2)C(C(=O)NCc2ccco2)c2ccc(F)cc2)cc1 (configuration not stated) | 14.6µM | 18.4µM | 0 | ? | -
CCOC(=O)OCC1OC(C#CC(C)(C)C)C=CC1OC(=O)OCC (configuration not stated) | - | - | 0[21 µM] | - | -
Cc1cc2nc(-c3ccc(=O)[nH]c3)n(C)c2cc1C | 0 | 0 | - | 0 | 0
Nc1c(C(=O)O)sc2nc(-c3ccccc3)cc(-c3ccccc3)c12 | 0 | 0 | 0 | 0 | 0
CCCCN1C(=O)N(C)C2C1N(C)C(=O)N2CCCC (configuration not stated) | 0 | 0 | 0 | 0 | 0
O=c1[nH]c2cc3c(cc2cc1CN(Cc1cccs1)Cc1nnnn1Cc1ccco1)OCCO3 | 14.6µM | 16.4µM | 0 | 0 | 0
O=C(CCNC(=O)c1ccc(Br)cc1)Nc1ccc(S(=O)(=O)N2CCCCC2)cc1 | 0 | 0 | 0 | - | 0
CCCCCCN1C[C@@H](O)[C@H](n2cc(COC(=O)c3ccccc3)nn2)C[C@@H]1c1ccc(C)cc1 | 20.6µM | 20.6µM | - | - | -
COc1cc(C(=O)NC2CCCc3ccccc32)cc(OC)c1C (configuration not stated) | ? | ? | 0 | 0 | 0
C/C(=N\NC(=O)c1nnn(-c2nonc2N)c1CN1CCc2ccccc21)c1ccccc1O | 6.5µM | 6.5µM | 0 | 0 | ?
CSc1ccccc1NC(=S)NC1CCCC1 | 0 | 0 | 0 | 0 | 0
O=C(NCc1ccncc1)c1ccc(N2CCCC2)c([N+](=O)[O-])c1 | ? | 18.4µM | 0 | 0 | 0
SMILES | DT40 TDP1 CPT | TDP1 cell noCPT | TDP1 inh | miR-21 act | uPA surface inh
CCCC(=O)Nc1cnc(NC(=O)c2cccc(F)c2)cc1C | 0 | 0 | 0 | 0 | 0
COC(=O)C1(Cc2cc(-c3ccc(Cl)cc3)no2)CCN(C(=O)OC(C)(C)C)CC1 | ? | 18.4µM | - | 0 | 0
Nc1nnnn1CC(=O)N/N=C/c1cc([N+](=O)[O-])ccc1O | 0 | 0 | 0 | 0 | 0
Cc1ccc(CN2C(=O)C3CCCN3c3ncccc32)cc1 (configuration not stated) | 0 | ? | - | 0 | 0
O=C(Nc1ccc2c(c1)CCCN2C(=O)c1cccs1)c1ccccc1 | 16µM | 13µM | 0 | 0 | 0
O=C(Nc1nc2ccc(C(=O)N3CCCCC3)cc2s1)C1CCCCC1 | 2.6µM | 4.1µM | 0 | 0 | 0
Cc1cc(C2=NNC(=NC3CC3)SC2)c(C)n1-c1ccccc1F | 16µM | 21µM | 0 | ? | 1.6µM
CN1CCN(S(=O)(=O)c2cccc(C(=O)Nc3sc4c(c3C(N)=O)CCCC4)c2)CC1 | ? | ? | 0 | 0 | 0
Cc1ccc(C(=O)CC(=O)COc2ccc(Cl)cc2C)cc1 | 4.1µM | 5.8µM | 0 | 0 | 0
CC1(C)CC(=O)C2=C(C1)OC(N)=C(C#N)C2C#Cc1ccccc1 (configuration not stated) | 5.17µM | 4.61µM | 0 | 0 | 0
COc1ccc(-n2c(-c3ccc(Br)cc3)c[n+]3c2CCC3)cc1 | 18µM | 4.6µM | 0 | 0 | 0
Cc1ccc(C2(c3ccccc3)NC(=O)N(CC(=O)NCc3ccccc3)C2=O)cc1C (configuration not stated) | ? | 23.1µM | 0 | - | 0
Cc1ccc(C(=O)c2oc3ccccc3c2NC(=O)Cc2ccccc2)cc1 | - | - | 0 | 0 | -
CCCCc1ccccc1NC(=S)NC1CCCC1 | ? | 18.4µM | 0 | 0 | 0
CCOc1cc(/C=C2\C(=O)ON=C2C)ccc1OCc1ccccc1 | ? | 15µM | 0 | 0 | 0
COC(=O)C1=C(C)N(Cc2ccccc2)[C@]23O[C@](C(=O)OC)(C(=O)N2C1c1ccccc1)C(c1ccccc1)C3C(=O)c1ccccc1 (some centres not stated) | - | - | 0[21 µM] | - | -
Cc1ccc(Nc2c(-c3cccc(Cl)c3)nc3cccc(C)n23)cc1 | ? | 16.4µM | 0[12.3 µM] | 0 | -
O=C(O)c1ccc(N2CCCC2=O)cc1 | 0 | 0 | 0 | 0 | 0
CCCCNC(=S)N1CCN(CC)CC1 | 0 | 0 | - | 0 | 0
CCCc1cnc2c(c1SCC(=O)N1CCC(C)CC1)c(=O)n(C)c(=O)n2C | 16µM | 21µM | 0 | 0 | -
O=C1NC(=S)NC1Cc1ccc(O)cc1 (configuration not stated) | 0 | 0 | - | - | 0
CC(C)Oc1cccc(C(=O)Nc2ccc(Br)cc2F)c1 | ? | 16µM | 0 | 0 | 0
CCC(C(=O)Nc1c[nH]c(=O)[nH]c1=O)c1ccccc1 (configuration not stated) | 0 | 0 | 0 | 0 | 0
CC(=O)N1CC=CC1(CC(C)C)C(=O)NCC1CC1 (configuration not stated) | - | - | 0 | - | -
COc1ccc(S(=O)(=O)N2CCCCC2)cc1NC(=O)C1CC1 | 0 | 0 | 0 | - | 0
CCOC(=O)NN1C(=O)c2ccccc2NC1c1ccccc1F (configuration not stated) | 0 | 0 | 0 | 0 | 0
